From PubChem BioAssay
HEK cytotox – cytotoxic compounds in HEK 293 cells; hit rate 6.6% among 94,000; Potency, µM (doses to about 115 µM), for inactives: at the highest dose activity change, negative = cytotoxicity, actives largely listed as inhibitors; AID 1345083; HEK 293 viability, ATP luminescence (CellTiter-Glo), 48-72 h; note: nearly all actives have a fitted effect of over 60% in size
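HEK 293 cells seeded at 250 cells/well were exposed to compound for 48 or 72 hr at 37 degree Celsius. Viability taken as ATP content by CellTiter-Glo luminescence.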
Luciferase inh – blocks purified firefly luciferase enzyme activity; P08659; purified P. pyralis luciferase, luminescence, biochemical; Potency, µM (titrated, usually from 115 µM), actives largely listed as inhibitors; hit rate 2.5% among 76,000; note: nearly all actives have a fitted effect of over 65% in size
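Luminescence read by CCD imager after adding enzyme (10nM final) to wells holding compound, titrated in qHTS. Substrates 10uM each D-luciferin and ATP; buffer 50mM Tris acetate pH 7.5, 10mM Mg acetate, Tween-20, BSA.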
hNpr1 antagonist – antagonists of human natriuretic peptide receptor Npr1. P16066. HEK293 hNpr1 GloSensor cGMP, ANP-stimulated luminescence. Potency, µM (titrated, usually from 46.3 µM), without a hit: top-dose activity change, negative = inhibition, most hits filed as inhibitors. hit rate 1.6% among 76,000. AID 1347048; calls by dose curve; note: nearly all actives have a fitted effect of over 60% in size
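HEK293 cells stably expressing human Npr1 and cGMP GloSensor pGS-40F, loaded 2 h with 2% GloSensor reagent, given compound 30 min at room temperature. Luminescence read before and 20 min after 0.1 nM hNppA.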
NIH3T3 tox – cytotoxic compounds in NIH 3T3 cells; hit rate 4.3% among 94,000; Potency, µM (top dose mostly 96.7 µM), for inactives: at the top dose activity change, negative = cytotoxicity, actives largely listed as inhibitors; NIH 3T3 viability, CellTiter-Glo ATP luminescence, 48-72 h; note: nearly all actives have a fitted effect of over 55% in size
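NIH 3T3 cells at 400 cells/well received 23 nL of compound by pintool and were incubated 48 or 72 h at 37 °C. Viability was read as ATP-coupled CellTiter-Glo luminescence.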
Numbers without * were called inactive; i = inactive; ? = inconclusive; . = no result given; ! = not confirmed by another sample; [ ] = dose if it differs, or a comment. Most compounds without a hit are left out; they make up all but 11% or so of the library. Unless noted, calls come from the whole dose curve; as a rule, active = well fitted curve in the direction sought with a large enough effect; inconclusive = small, poorly fitted or top-dose-only effect, or another doubt; inactive = no such curve, though single readings can be large; an effect the other way counts as inactive or inconclusive. % is set by controls: 0 for no effect and ±100 for the full control effect; potency is the fitted concentration of half-maximal effect.

SMILES | HEK cytotox | Luciferase inh | hNpr1 antagonist | NIH3T3 tox
O=C(NCC1CC1)C1CCN(c2nccc(Nc3ccccc3Cl)n2)CC1 | 31.6µM* | . | . | 31.6µM*
CCc1nc2c(c(-c3ccc(Cl)cc3)n1)CN(S(=O)(=O)c1ccccc1)CC2 | 4.6% | i | 2.4% | 20µM*!
CC(=O)Nc1ccc(CN2C(=O)OC3(CCN(C(=O)c4cccc(C#N)c4)CC3)C2(C)c2ccccc2)cc1 (stereo not given) | -16.1% | i | -5.9% | ?
COc1ccc(-c2cc(N3CCCN(C(=O)c4ccc(C)s4)CC3)n[nH]2)cc1 | 39.8µM* | ? | 0.0% | ?
CC(=O)Nc1cccc(OCc2nnc(C(=O)N3CCC[C@@H]3c3ccc(Br)cc3)n2Cc2ccccc2)c1 | 31.6µM* | i | -29.5% | 22.4µM*
COc1ccccc1Cn1c(=O)c(C(=O)N2CCN(C(C)=O)CC2)nc2cccnc21 | i | . | . | 3.2%
COc1ccc(CN2CC(N(C)c3ccccc3C)C2)cc1 | ? | . | . | 79.4µM*
COc1ccc(C(=O)N[C@@H]2C=C[C@@H](c3c(C)nn(-c4ccccc4)c3C)C2)cc1 | ? | i | -8.2%[70.6 µM] | ?
COc1ccc(-n2c(=O)c3c(n2Cc2ccccc2)CN(C(=O)c2ccnn2C)CC3)cc1 | -4.8% | i | -1.6% | 35.5µM*
COc1ccc(CCNC(=O)c2c(C)noc2-c2ccc(OC(F)(F)F)cc2)cc1 | 50.1µM* | i | -2.0% | -16.3%
O=C(N[C@H]1CCN2C(=O)c3cc(-c4cccc(C(F)(F)F)c4)ccc3NC(=O)[C@H]12)c1cnccn1 | 44.7µM* | i | -0.5% | 79.4µM*
CCc1ccc(N2CC(c3noc(C4(c5ccc(OC)cc5)CC4)n3)CC2=O)cc1 (stereo not given) | 44.7µM* | i | ? | ?
CCOC(=O)[C@H]1C[C@]2(CCCCNC2=O)N(C(=O)Cc2ccc(OC)cc2)[C@H]1c1ccco1 | -23.0% | . | . | ?
CCNC(=O)OC1CCN(C(=O)Cc2ccc(F)cc2)CC(=O)N(C)c2ccccc21 (stereo not given) | -1.2% | . | . | ?
COc1ccc(-c2noc([C@@H]3C[C@@H](O)CN3Cc3cccc(C#N)c3)n2)cc1 | ? | 22.4µM* | ? | -25.8%[138 µM]
CC(C)N1C[C@H](O)C[C@H]1c1nc(-c2ccc3c(c2)OCO3)no1 | -23.4%[172 µM] | 39.8µM* | 0.2%[70.6 µM] | -29.9%[174 µM]
CN1C[C@@H](NC(=O)Nc2ccc(F)cc2F)C[C@H]1c1nc(-c2ccc(Cl)cc2)no1 | ? | 70.8µM* | ? | -18.2%[174 µM]
COc1ccc(CN2Cc3cc(NC(=O)c4ccccc4F)ccc3OC(C)C2=O)c(OC)c1 (stereo not given) | 35.5µM* | i | -2.1% | ?
O[C@H]1[C@H](NCc2ccc(-c3ccccc3)cc2)[C@H]2CO[C@H](O2)[C@@H]1Oc1ccccc1 | 89.1µM* | i | -20.4%[70.6 µM] | 112µM*
Cn1nccc1CN1CCCC2(COc3ccccc3C(=O)N2)C1 (stereo not given) | 28.2µM* | i | ? | 8.91µM*
COCCN1Cc2nc(Nc3ccc(F)c(Cl)c3)ccc2OCC1=O | 100µM* | i | -1.6%[70.6 µM] | ?
CNC(=O)C1CCCN(c2nccc(Nc3ccccc3OC)n2)C1 (stereo not given) | ? | . | . | -25.2%[138 µM]
Cc1cccc(N(CC(=O)N[C@H]2CC[C@H]2NC2CCCC2)S(C)(=O)=O)c1 | -1.5% | i | -4.4% | -26.5%
Cc1ccc(CN2CCC3(CC2)COc2ccccc2C(=O)N3)cc1 | 28.2µM* | i | -3.8% | ?
COc1ccc(C(=O)N2CCC3(CC2)NC(=O)N(c2ccccc2)N3)cc1F | -16.6% | i | 4.9% | -29.5%
SMILES | HEK cytotox | Luciferase inh | hNpr1 antagonist | NIH3T3 tox
COc1ccc(N2CC(C(=O)NCc3cccs3)NC2=O)cc1 (stereo not given) | -26.0%[172 µM] | i | 15.4%[70.6 µM] | -20.7%[138 µM]
O=C(NC1CCCCCC1)c1cn2cc(-c3ccc(C(F)(F)F)cc3)sc2n1 | -15.7% | . | . | -15.7%
O=C(Nc1ccc(Cl)cc1)N1CCCC(C(=O)N2CCC(c3nc4ccncc4[nH]3)C2)C1 (stereo not given) | i | . | . | -9.8%
Cc1nnc(-c2cc(Nc3cccc(N(C)C)c3)ccn2)n1C1CCCCC1 | 89.1µM* | i | -5.9%[70.6 µM] | ?
COc1ccccc1C(=O)N1CCc2c(c(-c3nncn3Cc3ccccc3)nn2C)C1 | -21.4% | . | . | -28.4%
O=C(Cc1ccccc1)N1CCN(c2cc(-c3ccccc3)[nH]n2)CC1 | ? | i | -17.7% | ?
CC(C)(C)C(=O)Nc1cnc(-c2cccnc2)nc1 | -8.6% | 28.2µM* | -10.4% | -22.8%
O=C(Nc1ccc(Cl)cc1)N1CCC2(C1)C(=O)N(CCc1ccccc1)c1ccccc12 (stereo not given) | 31.6µM*! | i | -11.2% | ?
COc1ccc(-c2cccc(C(=O)N3CCC(NC(=O)c4ccccc4Cl)CC3)c2)nn1 | ? | . | . | -14.6%
COc1cccc(CN2Cc3nc(-c4ccc(F)cc4)ccc3OCC2=O)c1 | ? | i | -22.3%[70.6 µM] | 79.4µM*
